Screens (PubChem)
MbtI inh = MbtI salicylate synthase inhibitors, primary screen, biochemical, fluorescence intensity; inhibition, % (no concentration beside the values); purified MbtI enzyme, fluorescence intensity read-out; actives 0.89% (n = 100,000); P9WFX0; in the data active = inhibition mostly above about 56%, no sharp cut-off; inactive = mostly below about 77%
AID504770 = growth inhibition of E. coli YBA685, primary screen, V. cholerae RctB inhibitors; actives 0.27% (n = 130,000); E. coli YBA685 rctB-dependent plasmid, OD600 growth, 3 h; active compounds read low; z-score (concentration not given with the values); in the data active = z-score below about -2, passing the limit was not always enough
MenB inh = M. tuberculosis MenB inhibitors, primary screen, biochemical, absorbance; 1,4-dihydroxy-2-naphthoyl-CoA synthase (Mycobacterium tuberculosis (strain ATCC 25618 / …; inhibition, % (test concentration not listed); actives 0.43% (n = 100,000); AID 540299, 2011; MenB enzyme assay, absorbance read-out; in the data active = inhibition above about 21%, passing the limit was not always enough
Polio RdRp inh = poliovirus RdRp elongation inhibitors, primary screen, biochemical, fluorescence polarization, total intensity; actives 0.66% (n = 150,000); % elongation, % (compound at 16.7 µg/mL); AID 588519, 2011; poliovirus polymerase elongation; active compounds read low; in the data active = % elongation below about 90%
Target sequence (P03300 1749-2209 limits assumed): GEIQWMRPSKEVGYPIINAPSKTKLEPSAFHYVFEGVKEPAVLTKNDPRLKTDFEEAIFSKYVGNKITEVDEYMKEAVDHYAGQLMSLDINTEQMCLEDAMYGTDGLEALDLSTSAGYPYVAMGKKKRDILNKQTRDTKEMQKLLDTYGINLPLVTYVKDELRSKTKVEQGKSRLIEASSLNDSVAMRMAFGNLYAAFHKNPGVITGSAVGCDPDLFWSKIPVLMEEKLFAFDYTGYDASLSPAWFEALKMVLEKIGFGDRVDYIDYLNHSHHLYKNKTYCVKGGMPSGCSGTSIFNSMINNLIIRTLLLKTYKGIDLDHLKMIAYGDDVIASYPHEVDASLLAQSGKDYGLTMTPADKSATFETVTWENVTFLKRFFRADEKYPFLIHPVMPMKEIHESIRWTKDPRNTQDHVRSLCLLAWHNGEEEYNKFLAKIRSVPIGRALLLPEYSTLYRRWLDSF
* hit, by the source's call; i = inactive; · = no result shown. Most compounds without a hit are left out; they make up all but 1.5% or so of the library.

SMILES | MbtI inh | AID504770 | MenB inh | Polio RdRp inh
CC1CC(C)CN(S(=O)(=O)c2ccc3[nH]cc(C(=O)O)c(=O)c3c2)C1 (stereo not given) | · | 0.4 | · | ·
N#CCCn1c(=S)[nH]c2ccccc21 | 99 | -0.05 | -11 | 82*
CC(C)(C)c1[nH]oc(=O)c1N=O | 14 | -7.3* | · | ·
COC(=O)c1cc(-c2ccc(F)cc2)nc2onc(C)c12 | 62 | 0.45 | 3 | 105
CNC(=O)c1ccc(CN2CCc3ccccc3C2)cc1 | 0 | -0.35 | 27* | 102
CC1(C)CC(=O)c2c(nn(-c3ccccc3)c2N)C1 | -8 | -1.2 | -2 | 99
CN(C)/C(=N\S(=O)(=O)c1ccccc1)c1ccccc1 | 14 | 0.95 | -20 | 105
Cc1cccn(Cc2c(Cl)cccc2Cl)c1=O | 11 | 0.05 | -11 | 108
COc1ccc(S(=O)(=O)c2cn(Cc3ccccc3)c3ccc(OC)cc3c2=O)cc1 | · | · | · | 102
Cc1nc(-c2ccc(C(=O)O)cc2)cs1 | 20 | 1.9 | 28* | 103
Cn1c(NCCCO)nc2c(c1=O)C1(CCCCC1)Cc1ccccc1-2 | 115 | -0.5 | -39 | 101
O=C(CSc1nc2c(c(=O)[nH]1)CSC2)c1ccc(Cl)cc1 | 82* | -0.65 | 2 | 101
O=C1CCCCCN1Sc1ccccc1 | 70* | -0.5 | 9 | 102
CCN(CC)C(=O)NC1CCCCCC1 | -12 | -0.8 | -13 | 100
O=C1C=C2C(=CCOC2O)O1 (stereo not given) | 27 | -5.2* | 0 | 99
CCOc1ccc(N2C(=O)CC(Sc3nccc(C)n3)C2=O)cc1 (stereo not given) | 32 | -0.4 | -10 | 104
CCN(C(=O)Cn1c(=O)oc2cc(Cl)ccc21)c1cccc(C(F)(F)F)c1 | · | · | · | 82*
Fc1c(F)c(Oc2ccccc2)c(F)c(F)c1Oc1ccccc1 | -4 | 1.1 | 27* | 102
CS(=O)(=O)N(CC(=O)O)c1ccc(Cl)cc1 | -3 | 0.65 | 13 | 101
COc1ccc2cc([C@H](C)C(=O)O)ccc2c1 | -1 | 0.85 | -7 | 99
CN1C(=O)SC(Cc2ccc(N)cc2)C1=O (stereo not given) | · | -0.9 | · | ·
CCOc1ccc(NC(=O)Cc2cccc3c(S(=O)O)cccc23)cc1 | 65* | -1.1 | -22 | 102
CCCN(CCC)CCCNC(=O)c1cc2c(-c3ccc(OC)c(OC)c3)nn(C)c2s1 | · | · | · | 83*
CCCNC(=O)Nc1ccc(Br)cc1F | -17 | -0.65 | -5 | 103
CN1C(=O)C(=Cc2ccccc2OCc2ccccc2)C(=O)N(C)C1=S | 77 | 2.1 | -25 | 100
SMILES | MbtI inh | AID504770 | MenB inh | Polio RdRp inh
CC(C)c1ccc(N2C(=O)C=CC2=O)cc1 | 101* | -0.8 | -1 | 100
CCCn1cnc2cc(NC(=O)c3cc(OC)c(OC)c(OC)c3)ccc21 | · | · | · | 103
C=C(C)Cc1c(C)nc(SCC(=O)c2ccc(Cl)cc2)nc1OC(=O)N(C)C | -3 | -0.15 | 3 | 102
CNCCc1ccncc1 | -2 | -0.65 | -30 | 103
O=C(CSC1=Nc2ccccc2C2CC=NN12)Nc1ccc2c(c1)CCC2 (stereo not given) | 17 | 0.25 | -124 | 3.0*
O/N=c1/sc2ccccc2n1CCS | 69* | -0.3 | 15 | 99
COc1cc(/C=C2\SC(=O)NC2=S)ccc1O | 79* | 0.05 | -97 | 86
CCC1(C)Cc2ccccc2-c2nc(-c3ccccc3)n(CCO)c(=O)c21 (stereo not given) | · | 1.9 | · | ·
O=C(CSc1cccc[n+]1[O-])c1cc2ccccc2o1 | 98* | 0.15 | · | 99
COc1ccccc1OCC(=O)NC1CCCCC1 | · | -1 | -3 | 102
O=c1c2c(nc3cc(-c4ccco4)[nH]n13)CCCC2 | 89 | 0.35 | 33* | 104
CC(C)(C)Cc1cc(N)on1 | -8 | -2* | -33 | 102
O=C(/C=C/S(=O)(=O)c1ccc(Br)cc1)c1ccc(F)cc1 | · | -1.9 | · | ·
COc1ccc(-c2ccnc(SC)n2)cc1 | · | 0.8 | · | ·
O=C1C=CC(=O)N1c1ccc2ccccc2c1 | 100* | -1.7 | 3 | 98
Cn1c(=S)[nH]c2cc(S(N)(=O)=O)ccc21 | 67 | 0.25 | -9 | 90*
O=C(O)c1ccc(S(=O)(=O)Nc2ccc3oc(=O)sc3c2)cc1 | 78* | -1.5 | · | ·
CCOc1ccc(-c2cn3c(n2)sc2cc(C(=O)NCc4cccs4)ccc23)cc1 | 166 | 0.35 | 4 | 102
O=C(/C=C/c1ccco1)/C=C/c1ccco1 | 26 | -0.85 | -44 | 80*
O=C(CSc1ccc2nc(-c3ccccc3)cn2n1)Nc1ccccc1 | · | · | · | 87*
N=C(N)SCP(=O)(c1ccccc1)c1ccccc1 | 21 | 0.65 | 49* | 99
OCc1nc2ccccc2n1Cc1ccccc1Cl | -3 | -0.55 | -16 | 102
CSc1nn(Cc2ccc(Br)cc2)c(N(C(C)=O)C(C)=O)c1S(=O)(=O)c1ccccc1 | · | · | · | 109
NC(=O)C1CCN(c2nc(C3CC3)nc3c2nnn3Cc2ccccc2Cl)CC1 | 7 | 2.5 | 52* | 102
C1CN2CN3CCN(CN1C3)C2 | -10 | -2.4* | -27 | 103
SMILES | MbtI inh | AID504770 | MenB inh | Polio RdRp inh
COC(=O)c1c(NC(=O)C2CCCC2)sc2c1CCCC2 | · | 2.5 | -16 | 82*
O=C(COCc1cc(-c2ccc3c(c2)OCO3)on1)Nc1ccc(OC(F)(F)F)cc1 | 13 | -2.5* | -22 | 100
CO/N=C1\CN(c2nc3c(cc2F)c(=O)c(C(=O)O)cn3C2CC2)CC1CN (stereo not given) | · | -3.6* | -1 | 100
Cc1ccc(C)c(SCC(=O)NC(C)C(c2cccs2)N2CCCC2)c1 (stereo not given) | 3 | 0.25 | · | 99
Cc1ccccc1N1C(=O)C(O)C(O)C1=O (stereo not given) | -6 | 0.3 | · | ·
CC1CCCCN1C(=O)c1ccccc1NS(=O)(=O)c1ccc(F)cc1 (stereo not given) | -3 | -0.1 | 41* | 101
c1ccc2c(c1)CCN(c1ncnc3sccc13)C2 | 36 | 1.2 | -85 | 101
Cc1ccccc1NC(=O)c1c(NC(=O)C(C)Oc2cccc(Cl)c2)sc2c1CCCC2 (stereo not given) | · | · | · | 87*
COc1ccc(C(=O)NCCn2cc(SCc3cccc(F)c3)c3ccccc32)cc1OC | · | · | · | 102
CSc1nc(-c2ccco2)nn1S(C)(=O)=O | 84* | 2.5 | -3 | 100
CCN1CCN(C(=O)c2ccc(CS(=O)(=O)Cc3ccccc3F)o2)CC1 | -11 | -0.4 | -17 | 101
Cc1ccc(C)c(CN2C(=O)c3ccccc3S(=O)(=O)c3ccc(C(=O)N4CCOCC4)cc32)c1 | · | · | · | 105
